Inconclusive results are not listed. A call without a number means that no potency is given here. Active and inactive are the calls of the source. Calls follow the shape of the full dose curve.
Tests used:
[1] = Cytotoxicity counterscreen for inhibitors of SARS-CoV-2 cell entry (AID 1645845); conditions: outcome: dose series up to 57.1 µM unless noted; also: nearly all actives have a fitted effect of over 50% in size
How it was run: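 48 h compound treatment (after 1 h preincubation), HEK293-ACE2 cells, 37 C/5% CO2; ATP luminescence endpoint; normalized to cell wells and media blanks.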

[2] = Primary qHTS to identify inhibitors of SARS-CoV-2 cell entry (AID 1645846); conditions: SARS-CoV-2 pseudovirus cell entry assay, luminescence; activity change, negative = inhibition: at 57.1 µM (top of the series) unless noted; also: nearly all actives have a fitted effect of over 45% in size
How it was run: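 HEK293-ACE2 (Expi293F, stable hACE2), 1500 cells/well, o/n 37C; cpd 23 nL pin, 1 h; MLV-PP w/ SARS-CoV-2-S (Wuhan-Hu-1, Δ19 C-term); 48 h 37C; Bright-Glo luminescence; normalized vs S-PP and bald PP.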
Potency is read from the fitted curve at half-maximal effect.

SMILES	Potency [1]	activity change, negative = inhibition [2]	Potency [2]	activity change, negative = cytotoxicity [1]
O=C1OC(COc2ccccc2[N+](=O)[O-])CC1Cc1ccccc1 (stereo not given)	inactive	-2.39%	–	–
CCS(=O)(=O)c1ccc2oc(-c3ccc4ccccc4c3)nc2c1	inactive	–	inactive	–
O=C(O)[C@H](CC(=O)N1C[C@H]2CCCC[C@H]2C1)Cc1ccccc1	inactive	-3.3%	–	–
COc1ccc2c(c1)CC[C@@H]1[C@@H]2CC[C@]2(C)[C@@H](NCCCCCCN3C(=O)C=CC3=O)CC[C@@H]12	inactive	–	inactive	–
C[C@H]1C[C@@H](n2c(Nc3ccc(OC(F)(F)F)cc3)nc3cc(CCC(=O)O)ccc32)CC(C)(C)C1	inactive	2.52%	–	–
C=CCNC1=C2C[C@@H](C)C[C@H](OC)[C@H](O)[C@@H](C)/C=C(\C)[C@H](OC(N)=O)[C@@H](OC)/C=C\C=C(/C)C(=O)NC(=CC1=O)C2=O	25.1 µM (active)	–	14.1 µM (active)	–
COc1cccc(Nc2ncnn3ccc(CN4CC[C@@H](N)[C@H](O)C4)c23)c1	inactive	–	inactive	–
CCCCOC(=O)NS(=O)(=O)c1sc(CC(C)C)cc1-c1ccc(Cn2ccnc2)cc1	inactive	–	inactive	–
Cc1[nH]nc(C(F)(F)F)c1Cc1sc2c(c1C(=O)N1C[C@](C)(O)CO1)c(=O)n(C)c(=O)n2C(C)C	inactive	-25.9%	–	–
NCC(=O)Nc1cncc(-c2nn3c(=O)cc(N4CCNCC4)nc3s2)c1	inactive	-55.5%	–	–
CC1(N)CCN(c2cccnc2NC(=O)c2nc(-c3ncccc3C(F)(F)F)cnc2N)CC1	inactive	–	14.1 µM (active)	–
COc1cc(OC)c2c(=O)[nH]c(-c3cc(C)c(OCCO)c(C)c3)nc2c1	inactive	–	inactive	–
COc1cc2c(cc1OCCCN1CCCC1)N=C(N)C21CCC1	inactive	-8.97%	–	–
C=CCN1C[C@H](C(=O)N(CCCN(C)C)C(=O)NCC)CC2c3cccc4[nH]cc(c34)C[C@H]21 (stereo not given in full)	inactive	-15.3%	–	–
Cc1cc(C)c(S(=O)(=O)N(CCc2cccc(Br)c2)Cc2ccc(-c3cccc(S(C)(=O)=O)c3)cc2)c(C)c1	inactive	-5.91%	–	–
O=C(NC[C@H](O)CN1CCc2ccccc2C1)c1ccnc(NC2CCC2)c1	inactive	4.47%	–	–
C[C@@H](O)[C@@H]1NC(=O)[C@H](CCCCN)NC(=O)[C@@H](Cc2c[nH]c3ccccc23)NC(=O)[C@H](Cc2ccccc2)NC(=O)[C@@H](NC(=O)[C@H](N)Cc2ccccc2)CSSC[C@@H](C(=O)N[C@H](CO)[C@@H](C)O)NC1=O	inactive	-12.9% [at 27.1 µM]	–	–
C[C@@H]1C(=O)OC2[C@H](O)[C@]34[C@H]5C[C@@H](C(C)(C)C)[C@]36[C@@H](OC(=O)[C@@H]6O)O[C@@]4(C(=O)O5)[C@]21O (stereo not given in full)	inactive	-20.5%	–	–
CC1(C)CC[C@]2(C(=O)O)CC[C@]3(C)C(=CC[C@@H]4[C@@]5(C)C[C@@H](O)[C@H](O)C(C)(C)[C@@H]5CC[C@]43C)[C@@H]2C1	inactive	–	inactive	–
CC(C)(O)C1CCC(Nc2ccc3ncc(-c4cccc(C(F)(F)F)c4)n3n2)CC1 (stereo not given)	inactive	-18.1%	–	–

SMILES	Potency [1]	activity change, negative = inhibition [2]	Potency [2]	activity change, negative = cytotoxicity [1]
CC(C)C(=O)OCC(=O)[C@@]12O[C@H](C3CCCCC3)O[C@@H]1C[C@H]1[C@@H]3CCC4=CC(=O)C=C[C@]4(C)[C@H]3[C@@H](O)C[C@@]12C	inactive	-13.1%	–	–
O=c1ccn([C@@H]2O[C@H](CO)[C@@H](O)[C@H]2O)c(=O)[nH]1	inactive	-16.1%	–	–
CC(=O)N[C@H]1[C@H](O[C@@H]2c3ccc(c(Cl)c3)Oc3cc4cc(c3O[C@@H]3O[C@H](CO)[C@@H](O)[C@H](O)[C@H]3NC(=O)CCCCCCCC(C)C)Oc3ccc(cc3Cl)C[C@H]3NC(=O)[C@H](N)c5ccc(O)c(c5)Oc5cc(O)cc(c5)[C@H](NC3=O)C(=O)N[C@H]4C(=O)N[C@H]3C(=O)N[C@@H]2C(=O)N[C@@H](C(=O)O)c2cc(O)cc(O[C@H]4O[C@H](CO)[C@@H](O)[C@H](O)[C@@H]4O)c2-c2cc3ccc2O)O[C@H](CO)[C@@H](O)[C@@H]1O	inactive	-12.4%	–	–
Cc1nc(-c2cccnc2)sc1C(=O)Nc1ccccc1-c1cn2c(CN3CCOCC3)csc2n1	inactive	–	inactive	–
Cc1ccc(NC(=O)[C@H]2CCCN(C(=O)c3c(C)cccc3F)[C@H]2c2ccc(NC3CCCC3)cc2)cc1C(F)(F)F	inactive	-27.6%	–	–
COc1cc2c(cc1OC)CN(CCc1ccc(-n3nnc(-c4cc(OC)c(OC)cc4NC(=O)c4cc(=O)c5ccccc5o4)n3)cc1)CC2	–	3.34% [at 0.702 µM]	–	2.79% [at 0.702 µM] (inactive)
O=C(NCCCNc1nc(Nc2cccc(CN3CCOCC3)c2)ncc1C1CC1)C1CCC1	inactive	–	inactive	–
O=c1cc(N2CCOCC2)oc2c(-c3ccc4c(c3)OCCO4)csc12	inactive	-5.73%	–	–
COc1ccc(-c2cc(C(O)C3CCCCN3)c3ccccc3n2)cc1 (stereo not given)	14.1 µM (active)	–	12.6 µM (active)	–
CC1(C)CCC2(CC1)N[C@@H](C(=O)N[C@@H]1CC[C@@H](C(N)=O)OC1)[C@H](c1ccnc(Cl)c1F)[C@]21C(=O)Nc2cc(Cl)ccc21	inactive	-20.9% [at 37.9 µM]	–	–
CS(=O)(=O)c1ccc(-c2nnc(/C=C/c3nnc(-c4ccc(C#N)cc4)o3)n2-c2ccccc2Cl)nc1	inactive	-12.6%	–	–
CC(C)C(N)C(=O)OCC(CO)OCn1cnc2c(=O)[nH]c(N)nc21 (stereo not given)	inactive	-6.77%	–	–
Nc1cc(COc2c(Cl)cc(C[C@H](N)C(=O)O)cc2Cl)c2oc(-c3ccccc3)nc2c1	inactive	-18.9%	–	–
CCOC(=O)N[C@@H]1CC[C@@H]2[C@@H](C1)C[C@H]1C(=O)O[C@H](C)[C@H]1[C@H]2/C=C/c1ccc(-c2cccc(F)c2)cn1	inactive	–	28.2 µM (active)	–
CC(C)S(=O)(=O)c1ccc2nccc(Nc3ccc4scnc4c3)c2c1	inactive	-14.4%	–	–
COCCNc1cc(NC(=O)N2CCCc3cc(CN4CCN(C)CC4=O)c(C=O)nc32)ncc1C#N	–	-9.55% [at 11.3 µM]	–	2.9% [at 11.3 µM] (inactive)
CC(C)(c1ccc(OCC(O)CO)cc1)c1ccc(OCC(O)CCl)cc1 (stereo not given)	inactive	-34.4%	–	–
CC[C@H]1OC(=O)[C@H](C)[C@@H](O[C@H]2C[C@@](C)(OC)[C@@H](O)[C@H](C)O2)[C@H](C)[C@@H](O[C@@H]2O[C@H](C)C[C@H](N(C)C)[C@H]2O)[C@](C)(O)C[C@@H](C)C(=O)[C@H](C)[C@@H](O)[C@]1(C)O	inactive	–	inactive	–
Cc1cn(CCN2CCN(c3ccccc3-c3cc(C#N)cc(C(=O)NCCCN4CCCC4)c3)CC2)c2ccccc12	35.5 µM (active)	–	17.8 µM (active)	–
O=C(NC[C@H](O)CN1CCc2ccccc2C1)c1cc(NC2COC2)ncn1	inactive	-13.5%	–	–

SMILES	Potency [1]	activity change, negative = inhibition [2]	Potency [2]	activity change, negative = cytotoxicity [1]
COc1c(C)cc(NC(=O)c2nn(Cc3ccc(F)cc3)c3c2CN(C(=O)c2ccc[nH]2)C[C@]3(C)C(N)=O)cc1C	inactive	–	inactive	–
C[C@H]1O[C@H](O[C@H]2[C@H](O)[C@@H](O)[C@@H](O[C@H]3[C@H](O)[C@@H](O)C(O)O[C@@H]3CO)O[C@@H]2CO)[C@H](O)[C@@H](O)[C@@H]1N[C@H]1C=C(CO)[C@@H](O)[C@H](O)[C@H]1O (stereo not given in full)	inactive	-16.5%	–	–
Cc1onc(-c2ccc(F)cc2)c1COc1ccc(C(=O)N2CCS(=O)(=O)CC2)cn1	inactive	-25.8%	–	–
COc1cc2nccc(Oc3ccc(NC(=O)c4cn(C(C)C)c(=O)n(-c5ccc(F)cc5)c4=O)cc3F)c2cc1OC	inactive	–	inactive	–
CCc1cccc2c3c([nH]c12)[C@@](CC)(CC(=O)O)OCC3	inactive	-19.9%	–	–
CCn1c(=O)c(-c2ccc(Cl)cc2Cl)cc2cnc(Nc3ccc(N4CCNCC4)c(F)c3)nc21	inactive	–	inactive	–
CC(=O)N[C@H]1CSSC[C@@H](C(N)=O)NC(=O)[C@H](C(C)C)NC(=O)[C@H](C)NC(=O)[C@H](Cc2cnc[nH]2)NC1=O	inactive	–	inactive	–
C=CC(=O)N1CCC(CNc2ncnc(N)c2-c2ccc(Oc3ccccc3)cc2)CC1	inactive	-20.9%	–	–
Cc1c(Cl)cccc1S(=O)(=O)Nc1nc(CCN2CCOCC2=O)cs1	inactive	-11.4%	–	–
CCN1CCN(Cc2ccc(NC(=O)c3ccc(C)c(/C=C/c4cnc5[nH]ccc5c4OC)c3)cc2C(F)(F)F)CC1	35.5 µM (active)	–	10 µM (active)	–
C[C@H](NC(=O)/C(C#N)=C/c1cccc(Br)n1)c1ccccc1	28.2 µM (active)	–	35.5 µM (active)	–
Nc1nc(F)nc2c1ncn2[C@@H]1O[C@H](COP(=O)(O)O)[C@@H](O)[C@@H]1O	inactive	0.103%	–	–
OCc1ccccc1O[C@@H]1O[C@H](CO)[C@@H](O)[C@H](O)[C@H]1O	inactive	-12.3%	–	–
CC(C)NC(=O)C1CCC(n2c(NC(=O)c3ccc(F)cc3)nc3ccc(CN4CCC(C(C)(C)O)CC4)cc32)CC1 (stereo not given)	inactive	-10.3% [at 27.1 µM]	–	–
COc1cc2ncnc(Nc3cccc(Cl)c3F)c2cc1OC(=O)N1CCN(C)C[C@H]1C	inactive	-27.8%	–	–
CC/C(=C(/c1ccc(O)cc1)c1ccc(OCCNC)cc1)c1ccccc1	inactive	-36.5%	–	–
O=C(Nc1nccs1)C(c1cc(F)ccc1O)N1Cc2ccccc2C1=O (stereo not given)	inactive	-14.9%	–	–
CC(=NNC(=O)c1cccc(S(=O)(=O)N2CCOCC2)c1)c1cc(Cl)ccc1O	inactive	-7.45%	–	–
COc1nc(N)nc2c1ncn2C1OC(CO)C(O)C1O (stereo not given)	inactive	1.29%	–	–
O=C(/C=C/c1ccc(CN(CCO)CCc2c[nH]c3ccccc23)cc1)NO	inactive	-7.55%	–	–

Source: PubChem BioAssay (NCATS)
